Compound activity (PubChem)
IL2 activator – IL-2 activation | IL-2 activation reporter assay, cell-based qHTS; stimulated with anti-CD3/CD4/CD28 beads; in transgenic mouse T cells | activation, % (series mostly up to about 46 µM) | 360,000 compounds, 0.065% hits; in the data active = activation above about 50%; inconclusive = mostly about 30% to 49%; also: 0% is about no effect
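Readout is EGFP and DsRed signal by fluorescent plate cytometry after 18 h at 37 degrees C. Transgenic mouse T cells (750/well) received compound for 60 min before bead stimulation (anti-CD3, anti-CD4, anti-CD28); memory T cells served as non-tolerant control.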
RXFP1 ag – activates the human relaxin receptor RXFP1 | HEK293T-RXFP1 cAMP TR-FRET, 30 min; response scale: percent of porcine relaxin response, buffer zero | Potency, µM (highest dose often 57.5 µM), for inactives: at the top dose activation, actives largely listed as activators | 370,000 compounds, 0.3% hits | AID 2676; also: potency is read from the fitted curve at half-maximal effect; % is scaled to controls: 0 for no effect and ±100 for the full control effect; nearly all actives have a fitted effect of over 60% in size
Target sequence (Q9HBX9 whole entry, looked up): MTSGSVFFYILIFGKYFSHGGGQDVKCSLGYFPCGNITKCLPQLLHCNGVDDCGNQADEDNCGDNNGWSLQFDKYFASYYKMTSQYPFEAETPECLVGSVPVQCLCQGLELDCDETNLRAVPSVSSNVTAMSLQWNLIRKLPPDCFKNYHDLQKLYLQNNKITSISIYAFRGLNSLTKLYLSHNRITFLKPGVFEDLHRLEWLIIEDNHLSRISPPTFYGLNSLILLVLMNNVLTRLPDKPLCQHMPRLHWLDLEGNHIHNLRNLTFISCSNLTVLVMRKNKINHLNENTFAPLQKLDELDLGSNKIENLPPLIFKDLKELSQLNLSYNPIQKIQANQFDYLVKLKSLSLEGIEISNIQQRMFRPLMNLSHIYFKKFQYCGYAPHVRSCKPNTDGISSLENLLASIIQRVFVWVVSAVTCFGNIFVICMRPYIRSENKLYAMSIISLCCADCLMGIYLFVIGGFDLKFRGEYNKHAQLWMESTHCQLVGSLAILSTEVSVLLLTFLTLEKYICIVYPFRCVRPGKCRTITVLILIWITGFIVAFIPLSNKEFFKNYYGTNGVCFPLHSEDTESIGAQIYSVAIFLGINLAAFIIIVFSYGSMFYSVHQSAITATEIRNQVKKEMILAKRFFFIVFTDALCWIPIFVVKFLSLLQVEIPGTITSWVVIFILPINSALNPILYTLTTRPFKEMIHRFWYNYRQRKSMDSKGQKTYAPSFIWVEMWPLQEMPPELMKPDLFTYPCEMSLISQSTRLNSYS
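Agonist response is measured as cAMP accumulation in an RXFP1-transfected HEK293T line under PDE4 inhibition. Values are scaled between buffer-only and 29 nM porcine relaxin, and EC50s come from standard Hill equation fits.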
BRCA1 expr act – BRCA1 expression activation | 380,000 compounds, 1.1% hits | Potency, µM (series often up to 46.1 µM), without a hit: top-dose activation, actives largely listed as activators | AID 624202 | MCF7-BRCA1-FFLuc reporter, luminescence, 48 h; response scale: scaled: vehicle 0%, 10 µM genistein 100%; also: potency is read from the fitted curve at half-maximal effect; nearly all actives have a fitted effect of over 80% in size
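Reporter cells (MCF7, BRCA1 promoter-firefly luciferase) received library compounds across a concentration series for 48 h. End-point luminescence was measured and concentration-effect curves derived after normalization.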
RXFP1 antag – RXFP1 (human) relaxin receptor antagonism | Q9HBX9 | AID 1259400 | HEK293-RXFP1, relaxin-stimulated cAMP HTRF, 30 min; stronger effect = lower value | 350,000 compounds, 0.59% hits | activity change, negative = inhibition, % at 57.5 µM;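 active = activity change of -60% or lower, but not beyond a set lower limit; inconclusive = change between -60% and -40%, or beyond the set limit; inactive = change above -40%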; also: % is scaled to controls: 0 for no effect and ±100 for the full control effect
Giardia killer – kills Giardia lamblia | Giardia lamblia trophozoite viability | activity change, % at 7.66 µM, hits read low | 340,000 compounds, 0.15% hits | AID 540267; in the data active = activity change below about -80%; inconclusive = between about -30% and that limit;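 also: parasites exposed to compound for two days anaerobically before the ATP read; % is scaled to controls: 0 for no effect and ±100 for the full control effect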
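Each well holds 100 Giardia trophozoites and compound. After two days (48 hrs) at 37 deg C in anaerobic conditions, ATP is quantified by luminescence.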
NPSR antagonist – blocks cAMP signaling of the human neuropeptide S receptor | Q6W5P4 | 220,000 compounds, 1% hits | AID 1461 | CHO-NPSR cells, cAMP TR-FRET, antagonist mode | Potency, µM (top dose mostly 38.3 µM), without a hit: at the top dose activity change, negative = inhibition, most hits filed as inhibitors; also: potency is read from the fitted curve at half-maximal effect; % is scaled to controls: 0 for no effect and ±100 for the full control effect; nearly all actives have a fitted effect of over 50% in size
Active calls of the source: *; ? = inconclusive; nt = no result shown; [ ] = remark or other dose. Compounds with a hit are over-represented: about 1.9% of the library has one in this group of screens. Unless noted, calls follow the shape of the dose curve; as a rule, active = well fitted curve in the direction sought with a large enough effect; inconclusive = small, poorly fitted or top-dose-only effect, or another doubt; inactive = no such curve, though single readings can be large; an effect the other way counts as inactive or inconclusive.

SMILES | IL2 activator | RXFP1 ag | BRCA1 expr act | RXFP1 antag | Giardia killer | NPSR antagonist
Cc1ccc(/C=N/NC(=O)c2cccs2)cc1[N+](=O)[O-] | -3 | 4% | 13µM* | nt | 0 | -13%[46.1 µM]
NS(=O)(=O)Nc1c(Br)cc(Br)c2cccnc12 | nt | nt | -1% | nt | 8 | nt
CCCCNC(=O)N(C)c1nc2ccccc2s1 | 10 | 3% | 4.5µM* | -15 | 12 | 26%
CCCSc1ncc(Cl)c(C(=O)Nc2ccc(S(=O)(=O)N3CCCCC3C)cc2)n1 (stereo not given) | nt | -1% | nt | 1 | nt | nt
Cc1ccc(NC(=O)Nc2ccc3c(c2)OCO3)nc1 | 2 | -1% | ? | -3 | 10 | -3%
COc1cc(C(=O)Nc2ccc3c(c2)OCCO3)ccc1OC(F)F | 0 | 0% | 11µM* | 1 | -6 | -10%[46.1 µM]
O=C(N/N=C\c1cn(-c2ccccc2)nc1-c1ccccc1)c1ccc(Br)o1 | 2 | -3% | -59% | nt | ? | -29%[46.1 µM]
CC(=O)Nc1ccc2c(c1)Cc1cc(N3C(=O)C=CC3=O)ccc1-2 | 0 | nt | -42% | -61* | -13 | nt
O=C(Nc1cccc2c1CCCC2)c1cc([N+](=O)[O-])ccc1Cl | 0 | -1% | -66% | 2 | -7 | -17%[46.1 µM]
Cn1c(=NC(=O)CCS(=O)(=O)c2ccccc2)sc2cc(F)ccc21 | -5 | 1% | -21% | -13 | -11 | nt
Cc1nc(-c2ccc3c(c2)OCO3)cs1 | 3 | 1% | ? | 1 | 9 | 13%[46.1 µM]
COc1ccc(Cc2nc3ccc(C(=O)NCCCSC)cc3o2)cc1OC | 0 | 1% | 13µM* | -3 | 5 | nt
Cc1cc(-c2ccc(C)c(S(=O)(=O)Nc3cccc(C)n3)c2)on1 | nt | 3% | nt | -12 | nt | nt
COc1ccc(NC(=O)C/C(C)=N/NC(=O)c2cccs2)c([N+](=O)[O-])c1 | 0 | -4% | 14% | -16 | 66 | nt
Cc1cc(C)c2nc(N3CCCC(C(=O)NCCCN4CCOCC4)C3)sc2c1 (stereo not given) | 3 | 0% | 71% | -11 | 9 | 8%[46.1 µM]
O=C(Cc1ccc(Br)cc1)N1CCc2ccccc2C1 | 1 | 0% | 10µM* | 4 | -7 | nt
O=C(Nc1ccc(Cl)cc1Cl)c1cc(S(=O)(=O)N2CCC3(CC2)OCCO3)ccc1F | nt | 3% | nt | -13 | nt | nt
Cc1nn(C)c2c1c(-c1ccccc1)cc(=O)n2CC(=O)NC(C)c1ccccc1 (stereo not given) | nt | 1% | nt | -20 | nt | nt
O=C(Nc1ccc2nc(SCC(=O)N3CCOCC3)sc2c1)c1ccccc1Cl | nt | 0% | nt | -64* | nt | nt
CCOC(=O)CCCC(=O)N1CCN(/[N+]([O-])=N/Oc2ccc([N+](=O)[O-])cc2[N+](=O)[O-])CC1 | nt | nt | -3% | nt | nt | nt
O=C(N[C@H]1/C=C\[C@@H](O)CCCC1)OCc1ccccc1 | 0 | nt | 4.5µM* | nt | 3 | nt
N#Cc1ccc(/C=C2\C=Cc3ccccc32)cc1 | nt | nt | 79% | nt | nt | nt
COc1ccccc1CCNC(=O)c1cccn1-c1nnc(N2CCCC2)s1 | nt | 1% | nt | -8 | nt | nt
Cc1cccc(C(=O)N=c2sccn2C)c1[N+](=O)[O-] | 5 | 8% | 5µM* | -2 | -1 | nt
CC(C)c1ccc(OCC(=O)N2CCCCCC2)c(Br)c1 | -1 | 0% | 10µM* | -17 | -19 | -16%
SMILES | IL2 activator | RXFP1 ag | BRCA1 expr act | RXFP1 antag | Giardia killer | NPSR antagonist
Cc1cc2nc(-c3ccccc3)cc(=O)n2[nH]1 | -5 | 2% | 10µM* | -4 | -12 | 2%
O=[N+]([O-])c1cccn2cc(-c3ccc(Br)cc3)nc12 | 0 | 2% | 39% | -7 | -99* | -12%
c1ccc(OCCSc2ncnc3nc[nH]c23)cc1 | 1 | nt | 8.9µM* | -17 | -18 | nt
Cc1ccc(NC(=O)c2ccc([N+](=O)[O-])o2)cc1C | 1 | 0% | -88% | 19 | -94* | -6%
O=C(O)CCCC[P+](c1ccccc1)(c1ccccc1)c1ccccc1 | nt | nt | nt | 4 | nt | nt
COc1ccc(-c2cn[nH]c2-c2ccc(OCc3ccc(F)cc3)cc2O)cc1OC | 0 | 2% | -87% | -73* | -20 | -51%
COc1ccc2oc(=N)c(C(=O)Nc3ccccc3Cl)cc2c1 | -1 | 3% | 4.5µM* | -2 | 0 | nt
O=C1SCCN1N=Cc1ccc([N+](=O)[O-])o1 | 1 | nt | -47% | 18 | -85* | nt
Cc1cc(=O)nc2c3ccccc3n(C(C)C(=O)NCCN3CCOCC3)n12 (stereo not given) | 2 | 8% | -3% | -1 | -14 | nt
CCC(=O)O[C@]1(C(=O)COC)[C@@H](C)C[C@H]2[C@@H]3CCC4=CC(=O)C=C[C@]4(C)C3(F)[C@@H](O)C[C@@]21C (stereo not given in full) | nt | nt | nt | -31 | nt | nt
Cc1ccc(NC(=O)c2cc3c([nH]c2=O)CC(c2ccccc2)CC3=O)cc1 (stereo not given) | nt | nt | 0% | nt | nt | nt
COc1ccc(O)c(/C=N/NC(=O)c2cccc(N3CCCC3=O)c2)c1 | 0 | 5% | -38% | -5 | -14 | nt
O=C(N/N=C/c1cccc(O)c1)c1cc(-c2ccc3c(c2)OCO3)n[nH]1 | -1 | 0% | -54% | -69* | 3 | -16%
CSCCC(NS(=O)(=O)c1ccc2c(c1)c(=O)n(C)c(=O)n2C)C(=O)NC1CCN(Cc2ccccc2)CC1 (stereo not given) | -2 | 18µM* | 6% | -9 | 18 | -40%
O=C(O)c1ccc2c(c1)C(=O)N(CCc1c[nH]c3ccccc13)C2=O | 1 | 5% | 7.9µM* | 8 | 2 | nt
O=C1C2C3CCCC3=C3CCCC3C2C(=O)N1c1ccccc1Cl (stereo not given) | nt | nt | 3% | nt | 17 | nt
Cc1nc2c(C(=O)NCCC(C)C)c[nH]n2c(=O)c1Cc1ccccc1F | -3 | 2% | -21% | -101* | -9 | -12%[46.1 µM]
O=C(NCc1ccccn1)Nc1cccc(Cl)c1 | -1 | 1% | 13µM* | 4 | -6 | 1%[46.1 µM]
COc1cc2c(cc1OC)CN(c1ccc(C(F)(F)F)cn1)CC2 | 0 | 5% | 13µM* | -16 | -3 | nt
Cc1ccc(C)c(OCCn2cc(C(=O)c3cccs3)c3ccccc32)c1 | nt | 2% | nt | -11 | nt | nt
Cc1ccc2c(CNCc3ccco3)cc(=O)oc2c1 | -1 | 2% | 7.9µM* | 7 | -7 | -6%
c1ccc2c(CSc3nnc(-c4ccncc4)o3)cccc2c1 | -1 | 0% | 5% | -5 | -6 | ?
CN(C)c1cccc(/C=C(\C#N)c2ccccc2)c1 | -4 | 4% | ? | 6 | -2 | -19%
COCCNC(=O)c1noc2c1CCc1cc(OC)ccc1-2 | -1 | 2% | 2.2µM* | 12 | -29 | -7%[46.1 µM]
CC(/C=N/NC(=O)c1cccnc1)=C\c1ccccc1 | 1 | 0% | 3.2µM* | -5 | 11 | -13%
